The source of these data is PubChem BioAssay (NCATS).

Structures are written as SMILES. Inconclusive results are not listed. Activity calls are given as the source filed them. The call rests on the fitted dose curve; in most records, active means well fitted inhibition curve with a large enough effect; inconclusive means small, poorly fitted or top-dose-only effect; inactive means no such curve, though single readings can be large or run the other way.
Potency means the concentration at half of the fitted maximal effect.

Sequence of Rap guanine nucleotide exchange factor 3 (Homo sapiens) (O95398 whole entry, looked up): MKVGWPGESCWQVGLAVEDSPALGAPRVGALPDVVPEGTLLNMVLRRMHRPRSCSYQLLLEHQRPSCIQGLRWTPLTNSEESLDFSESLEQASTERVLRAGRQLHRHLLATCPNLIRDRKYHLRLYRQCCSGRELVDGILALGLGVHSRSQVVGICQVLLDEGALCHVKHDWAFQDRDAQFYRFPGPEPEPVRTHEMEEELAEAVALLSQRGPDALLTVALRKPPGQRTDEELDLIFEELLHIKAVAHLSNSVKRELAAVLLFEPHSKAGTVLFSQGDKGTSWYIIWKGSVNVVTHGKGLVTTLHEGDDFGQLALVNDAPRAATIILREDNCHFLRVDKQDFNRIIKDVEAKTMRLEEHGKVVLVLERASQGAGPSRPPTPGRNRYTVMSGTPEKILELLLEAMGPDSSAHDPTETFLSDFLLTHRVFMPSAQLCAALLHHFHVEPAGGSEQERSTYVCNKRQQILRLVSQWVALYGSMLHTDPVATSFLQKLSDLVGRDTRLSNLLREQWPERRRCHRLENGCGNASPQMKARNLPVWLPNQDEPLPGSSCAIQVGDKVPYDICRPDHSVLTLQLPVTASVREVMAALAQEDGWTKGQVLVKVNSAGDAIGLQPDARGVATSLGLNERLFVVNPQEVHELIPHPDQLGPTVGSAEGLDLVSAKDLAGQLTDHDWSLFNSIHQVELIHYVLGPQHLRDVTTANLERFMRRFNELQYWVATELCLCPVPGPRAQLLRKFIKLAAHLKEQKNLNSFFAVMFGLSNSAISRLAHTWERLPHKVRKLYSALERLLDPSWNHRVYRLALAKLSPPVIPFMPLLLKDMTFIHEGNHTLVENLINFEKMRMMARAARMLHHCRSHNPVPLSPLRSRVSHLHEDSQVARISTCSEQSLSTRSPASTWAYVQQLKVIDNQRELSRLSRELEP

For the assay, the target named is Rap guanine nucleotide exchange factor 3 (Homo sapiens) (UniProt O95398). The experiment in a line: Confirmatory qHTS for antagonist of cAMP-regulated guanine nucleotide exchange factor 3 (EPAC1) (AID 1645880). Further: nearly all actives have a fitted effect of over 55% in size.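 On activity, negative = inhibition: plate controls were DMSO only for no effect and full effect of the ATA control for full effect.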 The conditions noted are these: EPAC1 Rap1B-BODIPY-GDP exchange, fluorescence; series mostly up to 115 µM; activity, negative = inhibition: at the top concentration. Put shortly:
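Released BODIPY-GDP fluoresces less than Rap1-bound BODIPY-GDP; the signal is followed at 480/540 nm at 5-min intervals over 30 min, after 5 min at room temperature. Reactions contain 100 nM EPAC1, 250 nM RAP1B-BODIPY-GDP and 50 uM GDP; results are normalized to ATA and DMSO.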
(In general: Quantitative high-throughput screening tests each substance at several concentrations.)
For `O=C(O)c1cc(N/N=C/c2ccncc2)ccc1Cl`, the “activity, negative = inhibition” value was -18.6% (inactive).

As to `Cc1ccccc1OCCC(=O)OCC(=O)N1CCN(S(=O)(=O)c2ccc(Cl)cc2)CC1`, the “activity, negative = inhibition” value is -20.8% (inactive). On the same count and under the same terms, the value for `COCCNC(=O)CS(=O)Cc1nc(-c2ccc(Cl)cc2)oc1C` (configuration not stated) was -16.9% (inactive); that for `O=c1oc2ccccc2nc1/C=C(O)/C=C\c1ccccc1` was -31.5% (inactive). Regarding `Nc1[nH]c(C(=O)c2ccccc2)c(-c2ccccc2C(F)(F)F)c1C(=O)NCCc1cccs1`, the “activity, negative = inhibition” value was -13.9% (inactive). For the compound `CCCOc1c(OC)cccc1C1CC(=O)Nc2cc(OC)c(OC)c(OC)c21` (configuration not stated), the “activity, negative = inhibition” value was -22.4% (inactive). Regarding `CCOc1nc(C)cc(C)c1S(=O)(=O)c1ccc(Cl)cc1`, the “activity, negative = inhibition” value is -29.6% (inactive). As for `COc1ccc2nc(N3CCN(C(=O)C4CC4)CC3)sc2c1`, the “activity, negative = inhibition” value is -17% (inactive). For the compound `COc1cc(-c2c(CCO)sc3ccccc23)cc(OC)c1OC`, the “activity, negative = inhibition” value was -15.2% (inactive). Same read-out and setting: in the case of `c1ccc(OCCCn2ccnc2)cc1` it was -11.8% (inactive). In the case of `CC(=O)Oc1c(Sc2ccccc2[N+](=O)[O-])c(C)nn1C(C)(C)C`, the Potency is 42.6 µM (active). In the case of `C[C@@H](c1ccccc1)N1Cc2ccccc2Oc2cc(Br)ccc2S1(=O)=O`, the “activity, negative = inhibition” value was -29.7% (inactive).

For the compound `O=C(N[C@@H](Cc1c[nH]c2ccccc12)C(=O)O)OCC1c2ccccc2-c2ccccc21`, the “activity, negative = inhibition” value is -10.4% (inactive).

For `O=C(CN1C(=O)N/C(=C\c2ccccc2OCc2ccc(C(=O)O)cc2)C1=O)Nc1ccccc1F`, the Potency was 28.2 µM (active). `CN1C(=O)/C(=C\c2ccc(N(C)C)cc2)OC1=S`: the “activity, negative = inhibition” value was -2.71% (inactive). For the compound `CC1CCCCC1NC(=O)COC(=O)c1c2c(nc3ccccc13)/C(=C/c1ccco1)CC2` (configuration not stated), the Potency was 75.7 µM (active).

`CCCc1[nH]nc2c1C(c1cccnc1)C(C#N)=C(N)O2` (configuration not stated): the “activity, negative = inhibition” value is -19.2% (inactive).
